NCOA1 inh – human NCOA1 inhibition | 0.12% of 360,000 active | AID 588354 | inhibition, % at 3.6 µM | Q15788 | HEK293 GAL4-SRC1 luciferase reporter, luminescence;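 active = inhibition above the campaign mean plus 3 SD, with each screening campaign given its own cutoff, cut at about 60% in these data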;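 note: 0% = DMSO treated cells and 100% = gossypol at 36 µM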
GalR3 antagonist – blocks the human galanin receptor 3. 0.44% of 360,000 active. AID 651719. HEK293 GalR3-CNG cAMP membrane potential fluorescence; galR3 body fused to GalR1 C-terminus. inhibition, % at 3 µM. O60755;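 active = inhibition above the screen-wide average plus 3 SD, cut at about 13% in these data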;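 note: forskolin and galanin both at EC90 stimulate the cells; cAMP rise reported by CNG channel membrane potential dye signal; 0% = forskolin plus galanin with DMSO and 100% = forskolin alone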
NR2F2 inh – inhibitors of human COUP-TFII (NR2F2) | P24468 | HEK293T NGFI-A luciferase reporter, luminescence | inhibition, % at 8.6 µM | 0.7% of 370,000 active | AID 686940;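 active = inhibition above a per-plate cutoff, mean inhibition of test wells between control levels plus 3 SD, cut at about 38% in these data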;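 note: cells cotransfected with COUP-TFII expression vector driving the NGFI-A reporter; 0% = median of COUP-TF2 test wells and 100% = reporter-only cells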
NCOA2 inhibitor – human SRC2 (NCOA2) inhibition | AID 651957 | HEK293 GAL4-SRC2 luciferase reporter, luminescence | Q15596 | 0.17% of 370,000 active | inhibition, % at 9 µM;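 active = inhibition above the mean inhibition of all tested compounds plus 3 SD, set per campaign, cut at about 52% in these data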;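 note: 0% = DMSO treated cells and 100% = cells given Gossypol at 36 µM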
LRH-1 inv ag – suppresses constitutive activity of human LRH-1. AID 602396. O00482. inhibition, % at 3.6 µM. HEK293T StAR-luciferase reporter, LRH-1 transfected, 24 h. 0.13% of 360,000 active;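 active = inhibition above the mean inhibition of all tested compounds plus 3 SD, cut at about 73% in these data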;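 note: 0% = DMSO wells and 100% = reporter-only cells lacking LRH-1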
NCOA3 inh – inhibits human SRC3 coactivator | inhibition, % at 3.6 µM | Q9Y6Q9 | 0.17% of 360,000 active | AID 588352 | HEK293 GAL4-SRC3 luciferase reporter, luminescence;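 active = inhibition above a per-campaign cutoff, the mean of all compounds plus 3 SD, cut at about 60% in these data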;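 note: 0% = DMSO-treated cells and 100% = gossypol-treated cells at 36 µM; higher means less SRC3-driven luciferase light from the GAL4 reporter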
GalR3 conf – GalR3 (human) antagonism, confirmation; AID 652245; shares compounds with GalR3 antagonist; inhibition, % at 3 µM; 59% of 1,600 active; HEK293 GalR3 CNG cAMP biosensor, membrane potential fluorescence; galR3 fused to GalR1 carboxy tail; challenged with forskolin and galanin at EC90;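 active = inhibition above the primary screen's cutoff, the mean inhibition of all screened compounds plus 3 SD, cut at about 13% in these data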;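 note: 0% = forskolin plus galanin and 100% = forskolin alone with DMSO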
HEK-CNG parental – counter-screen for GalR3 antagonists: nonspecific agonists in parental HEK-CNG cells; shares compounds with GalR3 antagonist; HEK293-CNG parental cells, cAMP membrane potential fluorescence; normalised: DMSO wells 0%, forskolin wells 100%; activation, % at 3 µM; 10% of 1,600 active; AID 652268; in the data active = activation above about 1.3%
VP16 Luc counter – counter-screen for COUP-TFII antagonists: inhibitors of VP16 | shares compounds with NR2F2 inh | HEK293 Gal4-VP16 luciferase reporter, luminescence | inhibition, % at 8.5 µM | 25% of 2,500 active | AID 687007; in the data active = inhibition above about 13%
NR2F2 inh conf – COUP-TFII (NR2F2) inhibition, confirmation assay; shares compounds with NR2F2 inh; HEK293 NGFI-A luciferase reporter, luminescence; inhibition, % at 8.5 µM; 45% of 2,500 active;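 active = mean inhibition over three repeats above a set limit taken from the earlier primary screen, cut at about 38% in these data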;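 note: 100% = cells given the luciferase reporter alone without the COUP-TF2 vector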
The depositor's hits bear a star; x = no result shown. A selection: hits, their analogues and other compounds. The true share with any hit is near 1.1%.

SMILES	NCOA1 inh	GalR3 antagonist	NR2F2 inh	NCOA2 inhibitor	LRH-1 inv ag	NCOA3 inh	GalR3 conf	HEK-CNG parental	VP16 Luc counter	NR2F2 inh conf
Cc1ccc(CC(=O)Nc2cccnc2)cc1	4	-2	-10	19	1	8	x	x	x	x
Cc1ccc(C(=O)N(C)[C@H]2C[C@H]3c4[nH]c5c(-c6cccc(C)c6)cccc5c4CCN3C[C@H]2[C@H](C)O)cc1	x	x	16	5	x	x	x	x	x	x
CN(C)C=Nc1ccc(Cn2cnc3nc4ccc(Cl)cc4cc3c2=O)cc1	x	x	-10	-27	x	x	x	x	x	x
CCC(O)C1CCN(C(=O)c2cc(COc3ccc4ncccc4c3)on2)CC1 (stereo unspecified)	24	101*	72*	4	33	1	91*	0	5	63*
Cc1nn(C)c(C)c1CN(C)S(=O)(=O)c1ccc2ccccc2c1	14	110*	61*	25	39	17	116*	0	2	66*
CC1=CC(=O)C(C(C)C)=C/C1=N/OS(=O)(=O)c1ccccc1	-35	92*	58*	14	9	-16	35*	0	10	13
CNC[C@@H]1Oc2ccc(NC(=O)Nc3ccccc3)cc2C(=O)N([C@@H](C)CO)C[C@H]1C	-27	-4	-17	-31	13	-19	x	x	x	x
COc1ccccc1CC(=O)N1CCCc2ccccc21	-2	x	17	9	0	20	3	1	x	x
Cc1ccc2[nH]c3c(N4CCN(Cc5ccccc5)CC4)ncnc3c2c1	-56	10	31	19	-2	7	x	x	x	x
COc1ccc(N2CCN(C(=O)Oc3ccc([N+](=O)[O-])cc3)CC2)cc1	x	-6	12	14	11	x	x	x	x	x
COC(=O)[C@]12C[C@H](CC(=O)N3CCSCC3)C(=O)N(Cc3ccc(Cl)cc3Cl)C1=C[C@H](C(C)(C)C)O[C@@H]2C	x	x	4	32	x	x	x	x	x	x
CC(=O)Oc1ccc2c(c1)OC(c1ccccc1)CC21CC(C)(C)NC(=S)N1 (stereo unspecified)	17	x	3	-18	14	6	2	0	x	x
C#Cc1ccc(NC(=O)C2(C)CCN2C(=O)Cc2ccc(C(C)C)cc2)cc1 (stereo unspecified)	24	84*	57*	19	32	10	92*	0	6	47*
CCOC(=O)N=Nc1c(O)n(CC(=O)OC)c2ccccc12	-1	-3	2	4	-17	2	x	x	x	x
COC(=O)[C@]12C[C@H](CC(=O)NCc3cccc(C(F)(F)F)c3)C(=O)N(Cc3ccc4c(c3)OCO4)C1=C[C@H](C(C)(C)C)O[C@@H]2C	x	-5	20	10	x	x	x	x	x	x
CC(=O)N1CCc2cc(S(=O)(=O)NCCC3=CCCCC3)ccc21	13	82*	47*	-23	30	18	80*	0	5	36
c1ccc2c(c1)Nc1cc3ccccc3cc1S2	-57	1	-34	-31	-24	-26	x	x	x	x
COc1cccc(N2CCN(c3ncnc4c3[nH]c3ccc(F)cc34)CC2C)c1 (stereo unspecified)	85*	37*	91*	81*	89*	87*	79*	1	92*	108*
CCc1cccc(OCC(=O)Nc2ccc(C)c(S(=O)(=O)N3CCCCCC3)c2)c1	-10	87*	40*	7	-9	21	80*	0	3	18
